Here are results for 21 molecules from PubChem BioAssay (EPA / NIEHS).

Inconclusive results are not listed. The source made the active and inactive calls. Rule for the calls: active = hit-call score of the fitted dose curve at least 0.9, where 1 is the maximum; inconclusive = response in the unintended direction; inactive = score below 0.9.

Test [1] in a line: ACEA_AR_agonist_AUC_viability: ACEA Biosciences xCELLigence Real-Time Cell Analysis on Androgen Receptor Agonism for Viability (AID 2283775).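 For AC50: viability read 80 hours after compound addition.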 A digest of the protocol:
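22Rv1 cells; impedance growth kinetics; 8-pt 1:4 dilutions from 100 uM top final, ≤0.5% DMSO; n = 2; 80 h read; AUC viability, loss-of-signal vs DMSO.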

Test [2] in a line: ACEA_AR_antagonist_AUC_viability: ACEA Biosciences xCELLigence Real-Time Cell Analysis on Androgen Receptor Antagonism for Viability (AID 2283776).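 Note: 22Rv1 human prostate cancer cells growing on impedance electrode plates; area under impedance growth curve at 80 h after dosing as viability; hits lower the growth signal relative to DMSO meaning cytotoxicity.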 The method in brief: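 Real-time electrical impedance tracks 22Rv1 proliferation after continuous compound exposure (top 100 uM final, 1:4 steps, 8 concentrations). The 80 h area-under-curve serves as the cytotoxicity readout relative to DMSO.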

Test [3] is described as follows: STM_H9_NormalizedViability: Cytotoxicity Assessment at 120 hours in the Stemina devTOX quickPredict H9 human embryonic stem cell (hESC)-based Assay (AID 2283784). A digest of the protocol: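 Viability endpoint: background-corrected CellTiter-Fluor RFU expressed relative to the 0.1% DMSO mean on each plate. Undifferentiated H9 cells were treated with daily re-dosing and media change, and loss of signal was fitted.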

Test [4] has as its target AR (gene 367) (UniProt P10275). Description: ACEA_AR_antagonist_80hr: ACEA Biosciences xCELLigence Real-Time Cell Analysis on Androgen Receptor Antagonism for Proliferation (AID 2283787).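 Note: 22Rv1 human prostate cancer cells with growth followed by electrical impedance; hits lower the impedance growth signal relative to DMSO.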 A digest of the protocol: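 Impedance-based real-time growth of 22Rv1 prostate cells, read 80 h after dosing. Eight concentrations, 1:4 series, top 100 uM final (0.5% DMSO), n = 2; signal decrease scored against DMSO.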

The test system of test [5] is zebrafish Estrogen Receptor (ESR2B), gene 317733. Nature of the test: ATG_zfER2b_XSP1: Attagene TRANS-FACTORIAL Multi-Species (XSP1) HepG2 Assay for zebrafish Estrogen Receptor (ESR2B) (AID 2283773). The method in brief:
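Medium contained 3 nM 6-alpha-fluorotestosterone. Reporter mRNA induction by exogenous zebrafish ER2b-Gal4 chimera was read 24 h post-dose in transiently transfected HepG2 cells, using RT-PCR, fluorescent labelling, HpaI digestion and capillary electrophoresis.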

For test [6], the system named is frog Estrogen Receptor (ESR2), gene 100174814. Description: ATG_frER2_XSP1: Attagene TRANS-FACTORIAL Multi-Species (XSP1) HepG2 Assay for frog Estrogen Receptor (ESR2) (AID 2283774). The method in brief:
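Reporter mRNA from a multiplexed TRANS system, measured by RT-PCR with fluorescent labelling and capillary electrophoresis, 24 hours after chemical exposure. Human HepG2 liver cells carried exogenous frog ER-Gal4 chimera; medium included 3 nM 6-alpha-fluorotestosterone; increases versus DMSO analysed.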

Test [7] relates to frog Estrogen Receptor (ESR1), gene 398734. Description: ATG_frER1_XSP1: Attagene TRANS-FACTORIAL Multi-Species (XSP1) HepG2 Assay for frog Estrogen Receptor (ESR1) (AID 2283777). A digest of the protocol:
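HepG2 cells transiently transfected with GAL4-UAS reporter units and frog ER–Gal4 chimera were dosed for 24 h with 3 nM 6-alpha-fluorotestosterone present. Reporter mRNA was measured by RT-PCR and capillary electrophoresis; gain of signal fitted versus DMSO.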

In test [8] the test system is zebrafish Estrogen Receptor (ESR2A), gene 317734. Nature of the test: ATG_zfER2a_XSP1: Attagene TRANS-FACTORIAL Multi-Species (XSP1) HepG2 Assay for zebrafish Estrogen Receptor (ESR2A) (AID 2283778). A digest of the protocol: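 Reporter transcripts were quantified by RT-PCR, 6-FAM labelling, HpaI digestion and capillary electrophoresis after 24 h dosing. The cells were HepG2 transiently carrying a zebrafish ER2a–Gal4 construct plus multiplexed UAS reporters; medium contained 3 nM 6-alpha-fluorotestosterone.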

The target of test [9] is Estrogen receptor (Homo sapiens) (UniProt P03372). Description: ATG_hERa_XSP1: Attagene TRANS-FACTORIAL Multi-Species (XSP1) HepG2 Assay for human Estrogen Receptor (ESR1) (AID 2283780). The method in brief: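 Reporter transcripts from multiplexed GAL4-UAS units driven by NR-Gal4 chimeras in transiently transfected HepG2 were measured by RT-PCR with capillary electrophoresis 24 h post-dose, with 3 nM 6-alpha-fluorotestosterone present; gain-of-signal relative to DMSO.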
Estrogen receptor (Homo sapiens), sequence (P03372 whole entry, looked up, the tested form may be a part): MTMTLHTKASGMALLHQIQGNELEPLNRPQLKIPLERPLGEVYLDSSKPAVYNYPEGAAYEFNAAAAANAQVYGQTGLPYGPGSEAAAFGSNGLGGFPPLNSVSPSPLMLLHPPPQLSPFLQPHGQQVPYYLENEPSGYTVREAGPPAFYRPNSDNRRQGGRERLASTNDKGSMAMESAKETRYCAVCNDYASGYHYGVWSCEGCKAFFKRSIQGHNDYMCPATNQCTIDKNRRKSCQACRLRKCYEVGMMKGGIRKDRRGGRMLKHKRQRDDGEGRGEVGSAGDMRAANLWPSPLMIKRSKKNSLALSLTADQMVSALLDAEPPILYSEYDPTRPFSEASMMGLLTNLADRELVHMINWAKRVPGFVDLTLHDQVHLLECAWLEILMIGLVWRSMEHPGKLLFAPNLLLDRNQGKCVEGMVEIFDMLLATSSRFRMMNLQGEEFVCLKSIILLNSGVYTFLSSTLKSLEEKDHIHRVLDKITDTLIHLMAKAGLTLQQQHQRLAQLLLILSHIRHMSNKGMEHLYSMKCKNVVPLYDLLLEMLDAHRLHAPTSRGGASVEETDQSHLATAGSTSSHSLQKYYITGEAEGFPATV

The nature of test [10]: ACEA_ER_AUC_viability: ACEA Biosciences xCELLigence Real-Time Cell Analysis on Estrogen Receptor Agonism for Viability (AID 2283782).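 Note: hit means loss of impedance signal meaning reduced cell growth or viability.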 The method in brief: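 Viability endpoint: reduced impedance area under the curve relative to DMSO, recorded by real-time electrode sensing over ~80 h of continuous exposure. Duplicate plates of T47D in hormone-depleted medium; eight concentrations, 1:4 dilutions, 100 uM maximum.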

The target of test [11] is zebrafish Estrogen Receptor (ESR1), esr1 (gene 259252) (UniProt P57717). Nature of the test: ATG_zfER1_XSP1: Attagene TRANS-FACTORIAL Multi-Species (XSP1) HepG2 Assay for zebrafish Estrogen Receptor (ESR1) (AID 2283772). The method in brief: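 Trans-activation readout: transfected zebrafish ER-Gal4 drives a UAS reporter in human HepG2 liver cells. After 24 h compound exposure (medium containing 3 nM 6-alpha-fluorotestosterone), induced reporter transcripts were quantified by RT-PCR with capillary electrophoresis, relative to DMSO.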
zebrafish Estrogen Receptor (ESR1), esr1 (gene 259252), sequence (P57717 whole entry, looked up, the tested form may be a part): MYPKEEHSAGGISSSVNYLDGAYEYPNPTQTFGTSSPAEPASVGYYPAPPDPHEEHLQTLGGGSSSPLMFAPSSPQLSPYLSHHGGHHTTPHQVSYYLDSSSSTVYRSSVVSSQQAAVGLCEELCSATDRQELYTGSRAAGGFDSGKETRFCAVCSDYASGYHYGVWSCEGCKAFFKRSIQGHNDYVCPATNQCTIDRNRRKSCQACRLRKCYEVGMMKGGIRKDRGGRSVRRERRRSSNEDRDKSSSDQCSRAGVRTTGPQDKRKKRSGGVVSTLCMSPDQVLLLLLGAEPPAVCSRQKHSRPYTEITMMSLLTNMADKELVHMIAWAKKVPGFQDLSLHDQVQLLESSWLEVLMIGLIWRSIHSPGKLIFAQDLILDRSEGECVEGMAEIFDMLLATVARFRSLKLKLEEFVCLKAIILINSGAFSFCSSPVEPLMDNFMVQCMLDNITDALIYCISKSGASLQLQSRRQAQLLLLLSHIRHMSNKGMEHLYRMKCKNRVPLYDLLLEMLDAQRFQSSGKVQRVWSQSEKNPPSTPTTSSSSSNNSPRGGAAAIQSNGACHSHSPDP

The target of test [12] is chicken Estrogen Receptor (ESR1), ESR1 (gene 396099) (UniProt P06212). Description: ATG_chERa_XSP1: Attagene TRANS-FACTORIAL Multi-Species (XSP1) HepG2 Assay for chicken Estrogen Receptor (ESR1) (AID 2283779). A digest of the protocol: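 Trans-activation of an exogenous chicken ERα–Gal4 chimera read as reporter transcript (RT-PCR, fluorescent labeling, capillary electrophoresis) after 24 h compound exposure of transfected HepG2; medium held 3 nM 6-alpha-fluorotestosterone. Positive-direction fit against DMSO.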
chicken Estrogen Receptor (ESR1), ESR1 (gene 396099), sequence (P06212 whole entry, looked up, the tested form may be a part): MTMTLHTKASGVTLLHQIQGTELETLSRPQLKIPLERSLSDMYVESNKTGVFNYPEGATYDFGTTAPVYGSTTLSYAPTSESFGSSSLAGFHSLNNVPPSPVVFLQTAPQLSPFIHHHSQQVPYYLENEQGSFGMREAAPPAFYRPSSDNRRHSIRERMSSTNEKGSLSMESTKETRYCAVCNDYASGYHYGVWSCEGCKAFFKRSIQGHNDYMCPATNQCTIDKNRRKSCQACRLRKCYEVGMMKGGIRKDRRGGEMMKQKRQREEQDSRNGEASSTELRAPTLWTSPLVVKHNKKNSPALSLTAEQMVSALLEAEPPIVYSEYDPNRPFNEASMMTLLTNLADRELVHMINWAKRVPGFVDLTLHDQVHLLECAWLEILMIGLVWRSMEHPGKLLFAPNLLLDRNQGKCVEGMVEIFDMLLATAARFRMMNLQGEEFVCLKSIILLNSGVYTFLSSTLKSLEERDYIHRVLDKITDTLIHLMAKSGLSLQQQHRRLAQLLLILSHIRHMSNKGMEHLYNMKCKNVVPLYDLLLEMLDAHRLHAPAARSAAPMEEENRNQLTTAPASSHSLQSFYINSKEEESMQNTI

Test [13] relates to turtle Estrogen Receptor (ESR1), gene 101933533. Nature of the test: ATG_trERa_XSP1: Attagene TRANS-FACTORIAL Multi-Species (XSP1) HepG2 Assay for turtle Estrogen Receptor (ESR1) (AID 2283781). A digest of the protocol:
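Transactivation measured 24 h post-dose as reporter mRNA (RT-PCR, fluorescent capillary electrophoresis) from an NR-Gal4 turtle ER construct in HepG2. Medium included 3 nM 6-alpha-fluorotestosterone; increase over DMSO fitted.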

Test [14] concerns the target GAL4 Transcription Factor (Internal Marker), GAL4 (gene 855828) (UniProt P04386). Description: ATG_GAL4_XSP1: Attagene TRANS-FACTORIAL Multi-Species (XSP1) HepG2 Assay for GAL4 Transcription Factor (Internal Marker) (AID 2283789). A digest of the protocol:
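This background-control endpoint measures GAL4-driven reporter mRNA via RT-PCR and capillary electrophoresis of labelled fragments. Transiently transfected HepG2 cells were treated 24 h, with 3 nM 6-alpha-fluorotestosterone included, and gain-of-signal was fitted against DMSO.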

For test [15], the target named is AR (gene 367) (UniProt P10275). Description: ACEA_AR_agonist_80hr: ACEA Biosciences xCELLigence Real-Time Cell Analysis on Androgen Receptor Agonism for Proliferation (AID 2283783).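 Note: hits increase impedance growth signal above DMSO baseline.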 A digest of the protocol: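 Eight concentrations, 1:4 serial dilution from a 100 uM final top, in biological duplicate. Impedance-based real-time growth of 22Rv1 cells after overnight baseline, recorded hourly and read at 80 hours. Controls: testosterone, MG132, assay media.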
AR (gene 367), sequence (P10275 whole entry, looked up): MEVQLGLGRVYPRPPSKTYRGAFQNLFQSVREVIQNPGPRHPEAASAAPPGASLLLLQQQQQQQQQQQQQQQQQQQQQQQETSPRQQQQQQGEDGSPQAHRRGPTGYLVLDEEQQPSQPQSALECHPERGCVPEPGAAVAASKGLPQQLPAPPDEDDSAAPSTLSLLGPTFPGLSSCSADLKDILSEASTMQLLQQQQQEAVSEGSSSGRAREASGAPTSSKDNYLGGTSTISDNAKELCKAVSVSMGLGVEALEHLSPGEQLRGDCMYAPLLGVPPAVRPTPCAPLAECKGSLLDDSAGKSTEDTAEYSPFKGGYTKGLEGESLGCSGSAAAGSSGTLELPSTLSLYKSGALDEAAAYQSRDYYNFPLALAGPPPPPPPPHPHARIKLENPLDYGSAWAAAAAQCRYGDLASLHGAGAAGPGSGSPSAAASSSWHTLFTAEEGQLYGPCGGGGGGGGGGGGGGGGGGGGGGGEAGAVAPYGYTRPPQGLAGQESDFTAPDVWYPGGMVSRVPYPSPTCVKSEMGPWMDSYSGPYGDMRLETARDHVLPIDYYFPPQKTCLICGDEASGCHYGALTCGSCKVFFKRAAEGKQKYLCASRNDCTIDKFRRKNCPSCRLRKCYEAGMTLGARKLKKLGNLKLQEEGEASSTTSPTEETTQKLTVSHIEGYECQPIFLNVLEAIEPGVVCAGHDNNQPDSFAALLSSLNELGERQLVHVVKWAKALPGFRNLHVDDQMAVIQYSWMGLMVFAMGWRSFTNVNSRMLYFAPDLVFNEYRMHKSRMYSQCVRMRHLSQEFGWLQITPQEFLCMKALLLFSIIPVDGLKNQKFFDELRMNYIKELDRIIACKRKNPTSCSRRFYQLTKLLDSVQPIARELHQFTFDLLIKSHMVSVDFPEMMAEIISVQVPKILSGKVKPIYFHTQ

GAL4 Transcription Factor (Internal Marker), GAL4 (gene 855828), sequence (P04386 whole entry, looked up, the tested form may be a part): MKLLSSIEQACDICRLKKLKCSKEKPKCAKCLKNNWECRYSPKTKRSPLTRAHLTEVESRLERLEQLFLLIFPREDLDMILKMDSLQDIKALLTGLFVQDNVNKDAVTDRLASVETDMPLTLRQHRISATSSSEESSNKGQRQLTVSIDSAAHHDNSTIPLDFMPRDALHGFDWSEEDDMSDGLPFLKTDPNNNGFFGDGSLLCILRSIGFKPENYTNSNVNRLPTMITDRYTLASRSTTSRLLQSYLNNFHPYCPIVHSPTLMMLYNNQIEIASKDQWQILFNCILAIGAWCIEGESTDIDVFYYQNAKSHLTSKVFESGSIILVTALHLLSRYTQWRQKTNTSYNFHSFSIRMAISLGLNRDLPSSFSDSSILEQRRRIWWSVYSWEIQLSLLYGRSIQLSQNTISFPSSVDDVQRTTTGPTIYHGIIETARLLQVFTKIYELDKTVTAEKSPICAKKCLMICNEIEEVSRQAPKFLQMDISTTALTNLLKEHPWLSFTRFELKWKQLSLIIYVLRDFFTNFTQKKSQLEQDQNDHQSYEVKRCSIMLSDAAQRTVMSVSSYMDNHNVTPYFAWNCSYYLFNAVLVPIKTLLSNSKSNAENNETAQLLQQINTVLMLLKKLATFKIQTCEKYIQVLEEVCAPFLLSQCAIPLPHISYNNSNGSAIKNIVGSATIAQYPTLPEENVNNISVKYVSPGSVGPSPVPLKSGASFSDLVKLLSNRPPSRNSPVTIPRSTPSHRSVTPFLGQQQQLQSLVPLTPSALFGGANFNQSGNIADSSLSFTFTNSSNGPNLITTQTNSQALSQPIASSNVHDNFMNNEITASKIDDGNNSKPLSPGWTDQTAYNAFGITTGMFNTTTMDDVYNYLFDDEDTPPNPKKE

For orientation: AC50 means the concentration at which the activity in the assay is half-maximal. Turning to `COc1cc(C=O)cc2c1[C@H](COC(N)=O)[C@]1(OC(C)=O)ON2C[C@H]2[C@@H]1N2C(C)=O`, the values for the AC50 in test [1], in test [2] and in test [3] were 0.0199 µM (active), 0.00824 µM (active) and 0.00149 µM (active), respectively.
Consider `COP(=S)(OC)SCN1C(=O)c2ccccc2C1=O`, for which the AC50 in test [1] is 79.7 µM (active); in test [2], 64.7 µM (active).
With `CC(C)(O)c1cnn2c(-c3ccc(F)c(-c4c(F)cccc4C#N)c3)cnc2n1`, in test [1], the result was inactive. Moreover, the AC50 was 51.1 µM (active) in test [2] and 57.9 µM (active) in test [4].
As for `[O-][Cl+]O`, the outcome in [1] was inactive.
As to `CCC[CH2][Sn]([Cl])([CH2]CCC)[CH2]CCC`, the call in test [5], in test [7], in test [8] and in [9] was inactive. The concentration at half-maximal activity (AC50) is 0.528 µM (active) in test [6]; 0.567 µM (active) in test [1]; 0.631 µM (active) in test [2]; 0.767 µM (active) in [10]; 0.642 µM (active) in test [3].
As for `CN(C)c1ccccc1`, the call in test [1] and in [2] was inactive.
With `ClC1=C(Cl)C2(Cl)C3C(Cl)C=CC3C1(Cl)C2(Cl)Cl` (stereo not drawn), the AC50 is 25 µM (active) in test [1] and 50 µM (active) in test [10].
Take `Clc1ccc(C(c2ccc(Cl)cc2)C(Cl)Cl)cc1`: the call in test [11] and in test [14] was inactive. Further, the AC50 in test [5] was 7.14 µM (active); in test [6] it was 6.82 µM (active); in [1], 21.3 µM (active); in test [2], 18.1 µM (active); in test [7], 8.6 µM (active); in [8], 17.8 µM (active). For the same molecule, the half-maximal activity concentration (AC50) is 10.1 µM (active) in test [12], 16.4 µM (active) in test [9], 26.4 µM (active) in [13] and 26.1 µM (active) in test [10].
Take `c1ccc2c(c1)oc1ccccc12`: the outcome in test [1] was inactive.
Take `CC(C)(C)OOC(=O)c1ccccc1`: the result in [1] and in test [10] was inactive.
On to `CC(C)(C)OOC(C)(C)CCC(C)(C)OOC(C)(C)C`, for which the result in test [2] was inactive.
In the case of `OCCCl`, the molecule was classed as inactive in test [10].
As for `CCN(CC)N=O`, the result in test [3] was inactive.
Turning to `c1ccc2c(c1)-c1cccc3cccc-2c13`, the molecule was called inactive in test [10].
For the molecule `[Cl-].[Cl-].[Hg+2]`, the AC50 in [1] is 4.59 µM (active); in test [10], 16.9 µM (active); in [3], 1.36 µM (active).
On to `Nc1ccc([N+](=O)[O-])cc1`, for which the half-maximal activity concentration (AC50) in test [1] was 16.1 µM (active); in test [10], 7.37 µM (active); in [4] it was 22 µM (active).
For the molecule `Clc1ccccc1Cl`, in [10], the molecule was classed as inactive.
For the molecule `CS(=O)(=O)NC(=O)c1cc(Oc2ccc(C(F)(F)F)cc2Cl)ccc1[N+](=O)[O-]`, the outcome in test [2] and in test [10] was inactive.
Regarding `N#CC(Br)(Br)C(N)=O`, the outcome in test [1] and in test [10] was inactive.
In the case of `Nc1ccc(Cl)cc1N`, the AC50 in test [2] and in test [4] was 50 µM (active) in each case. The molecule was called inactive in [10] and in test [15].
On to `ClCCOCCCl`, for which the call in test [1] and in test [10] was inactive.
